Experiment in all cases: glycan array binding signal (z-score within array); higher = stronger binding
What all share (settings): glycan notation: IUPAC condensed, linker removed

The target in test [1] is Glc(a1-2)Glc(a1-2)Glc(a1-2)Glc(a1-2)Glc. In a few lines: (§1)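 The binding signal is a Z-score computed within each array. Data were drawn from 3228 arrays in the Consortium for Functional Glycomics database, restricted to those with a known protein sequence. Scores were averaged over arrays of the same protein sequence at different concentrations or buffers, and over linkers, and negative values can be taken as non-binding.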

Test [2] concerns the target Glc(b1-2)Glc(b1-2)Glc(b1-2)Glc(b1-2)Glc(b1-2)Glc. In a few lines:
as §1

The target of another test is Glc(a1-2)Glc. In a few lines:
as §1

Test [3] deals with Glc(a1-6)Glc(a1-6)Glc(a1-6)Glc(a1-6)Glc(a1-6)Glc. The method, boiled down:
as §1

A further test addresses Glc(b1-2)Glc(b1-2)Glc. In a few lines: as §1
Test [4] addresses Glc(b1-2)Glc(b1-2)Glc(b1-2)Glc(b1-2)Glc(b1-2)Glc(b1-2)Glc(b1-2)Glc(b1-2)Glc. The method, boiled down: as §1
Test [5] has as its target Glc(b1-3)Glc(b1-3)Glc(b1-3)Glc(b1-3)Glc(b1-3)Glc(b1-3)[Glc(b1-6)]Glc(b1-3)Glc(b1-3)Glc. In a few lines: as §1
Test [6] deals with Glc(b1-4)Glc(b1-4)Glc(b1-3)Glc(b1-4)Glc(b1-4)Glc(b1-3)Glc. The method, boiled down:
as §1

In a further test the target is Glc(b1-6)Glc(b1-6)Glc. The method, boiled down: as §1
The target in test [7] is Man(b1-4)Man(b1-4)Man(b1-4)Man(b1-4)Man. In a few lines: as §1
The target of the next test is Glc(a1-3)Glc(a1-3)Glc. In a few lines: as §1
For test [8], the target named is Glc(a1-3)Glc(a1-3)Glc(a1-3)Glc(a1-3)Glc(a1-3)Glc. In a few lines: as §1
In a further test the target is Glc(b1-2)Glc. The method, boiled down: as §1
Test [9] has as its target Glc(b1-3)Glc(b1-3)Glc(b1-3)Glc(b1-3)Glc(b1-3)Glc(b1-3)Glc(b1-3)Glc. The method, boiled down:
as §1

Test [10] addresses Glc(b1-3)Glc(b1-3)[Glc(b1-6)]Glc(b1-3)Glc(b1-3)Glc(b1-3)Glc(b1-3)Glc(b1-3)Glc(b1-3)Glc. In a few lines: as §1
For test [11], the target named is Glc(b1-3)[Glc(b1-6)]Glc(a1-3)Glc(b1-3)[Glc(b1-6)]Glc. The method, boiled down: as §1
In test [12] the target is Glc(b1-4)Glc(b1-4)Glc(b1-4)Glc(b1-3)Glc. In a few lines:
as §1

The target of test [13] is Glc(b1-6)Glc(b1-6)Glc(b1-6)Glc(b1-6)Glc(b1-6)Glc(b1-6)Glc(b1-6)Glc(b1-6)Glc(b1-6)Glc(b1-6)Glc(b1-6)Glc(b1-6)Glc(b1-6)Glc(b1-6)Glc. In a few lines: as §1
Another test addresses Glc(a1-2)Glc(a1-2)Glc. The method, boiled down:
as §1

Test [14] addresses Glc(a1-4)Glc(a1-4)Glc(a1-4)Glc(a1-4)Glc(a1-4)Glc(a1-4)Glc(a1-4)Glc(a1-4)Glc(a1-4)Glc. The method, boiled down: as §1
Test [15] deals with Glc(b1-2)Glc(b1-2)Glc(b1-2)Glc(b1-2)Glc. In a few lines: as §1
In test [16] the target is Glc(b1-2)Glc(b1-2)Glc(b1-2)Glc(b1-2)Glc(b1-2)Glc(b1-2)Glc(b1-2)Glc(b1-2)Glc(b1-2)Glc(b1-2)Glc. In a few lines:
as §1

The target of test [17] is Glc(b1-4)Glc(b1-4)Glc(b1-3)Glc. In a few lines: as §1
Test [18] addresses Glc(b1-4)Glc(b1-4)Glc(b1-4)Glc(b1-4)Glc. The method, boiled down:
as §1

For test [19], the target named is Glc(b1-4)Glc(b1-4)Glc(b1-4)Glc(b1-4)Glc(b1-4)Glc(b1-4)Glc(b1-4)Glc(b1-4)Glc(b1-4)Glc. In a few lines: as §1
Test [20] deals with Glc(b1-4)Glc(b1-4)Glc(b1-4)Glc(b1-4)Glc(b1-4)Glc(b1-4)Glc(b1-4)Glc(b1-4)Glc(b1-4)Glc(b1-4)Glc(b1-4)Glc(b1-4)Glc. The method, boiled down:
as §1

In test [21] the target is Glc(b1-6)Glc(b1-6)Glc(b1-6)Glc(b1-6)Glc(b1-6)Glc(b1-6)Glc(b1-6)Glc(b1-6)Glc(b1-6)Glc. In a few lines:
as §1

The target of test [22] is Glc(a1-3)Glc(a1-3)Man(a1-2)Man(a1-2)Man(a1-3)[Man(a1-3)[Man(a1-6)]Man(a1-6)]Man(b1-4)GlcNAc. The method, boiled down:
as §1

Test [23] has as its target Glc(a1-4)Glc(a1-4)Glc(a1-4)Glc(a1-4)Glc. In a few lines:
as §1

In test [24] the target is Glc(a1-4)Glc(a1-4)Glc(a1-4)Glc(a1-4)Glc(a1-4)Glc(a1-4)Glc. In a few lines:
as §1

For test [25], the target named is Glc(b1-3)Glc(b1-3)Glc(b1-3)Glc. In a few lines:
as §1

Another test has as its target Glc(b1-4)Glc(b1-4)Glc. The method, boiled down:
as §1

Test [26] addresses Glc(a1-3)Glc(a1-3)Glc(a1-3)Glc(a1-3)Glc. The method, boiled down: as §1
The target of test [27] is Glc(a1-3)Glc(a1-3)Glc(a1-3)Glc(a1-3)Glc(a1-3)Glc(a1-3)Glc(a1-3)Glc(a1-3)Glc(a1-3)Glc(a1-3)Glc(a1-3)Glc. In a few lines:
as §1

Test [28] deals with Glc(b1-2)Glc(b1-2)Glc(b1-2)Glc. In a few lines: as §1
Test [29] concerns the target Glc(b1-3)Glc(b1-3)Glc(b1-3)Glc(b1-3)Glc(b1-3)Glc(b1-3)Glc(b1-3)Glc(b1-3)Glc(b1-3)Glc(b1-3)Glc(b1-3)Glc. The method, boiled down: as §1
Test [30] addresses Glc(b1-3)Glc(b1-3)Glc(b1-3)Glc(b1-3)Glc(b1-3)Glc(b1-3)Glc(b1-3)Glc(b1-3)Glc(b1-3)Glc(b1-3)Glc(b1-3)Glc(b1-3)Glc. In a few lines: as §1
The target in test [31] is Glc(b1-4)Glc(b1-4)Glc(b1-4)Glc(b1-4)Glc(b1-4)Glc(b1-4)Glc(b1-4)Glc. In a few lines:
as §1

Test [32] concerns the target Glc(b1-6)Glc(b1-6)Glc(b1-6)Glc. In a few lines:
as §1

The target of test [33] is Xyl(b1-4)Xyl(b1-4)Xyl(b1-4)Xyl(b1-4)Xyl(b1-4)Xyl. The method, boiled down:
as §1

The entries come from a sample that favours the strongest signals as a whole.

The source of these data is the supplement of paper PMC8728848.

B1: DC-SIGN (Homo sapiens), Q9NNX6 (protein)
chain: QVSKVPSSISQEQSRQDAIYQNLTQLKAAVGELSEKSKLQEIYQELTQLKAAVGELPEKSKLQEIYQELTRLKAAVGELPEKSKLQEIYQELTWLKAAVGELPEKSKMQEIYQELTRLKAAVGELPEKSKQQEIYQELTRLKAAVGELPEKSKQQEIYQELTRLKAAVGELPEKSKQQEIYQELTQLKAAVERLCHPCPWEWTFFQGNCYFMSNSQRNWHDSITACKEVGAQLVVIKSAEEQNFLQLQSSRSNRFTWMGLSDLNQEGTWQWVDGSPLLPSFKQYWNRGEPNNVGEEDCAEFSGNGWNDDKCNLAKFWICKKSAASCSRDEEQFLSPAPATPNPPPA
Consider B1, for which the “glycan array binding signal (z-score)” value in test [1] was -0.838; in [2], 2.48.

B2: Cel5A (Clostridium thermocellum), P16218 (protein)
chain: AVGEKMLDDFEGVLNWGSYSGEGAKVSTKIVSGKTGNGMEVSYTGTTDGYWGTVYSLPDGDWSKWLKISFDIKSVDGSANEIRFMIAEKSINGVGDGEHWVYSITPDSSWKTIEIPFSSFRRRLDYQPPGQDMSGTLDLDNIDSIHFMYANNKSGKFVVDNIKLIGATSDPTPSIKHGDLNFDNAVNSTDLLMLKRYILKSLELGTSEQEEKFKKAADLNRDNKVDSTDLTILKRYLLKAISEIPI
For B2, the “glycan array binding signal (z-score)” value was -0.143 with Glc(a1-2)Glc; -0.143 in test [3]; -0.143 with Glc(b1-2)Glc(b1-2)Glc; -0.143 in [4]; 0.047 in test [5]; 4.62 in test [6]. Moreover, the “glycan array binding signal (z-score)” value with Glc(b1-6)Glc(b1-6)Glc is -0.143; in test [7], 0.04.

B3: Cel5A (Cellvibrio mixtus), A0A266Q9Z0 (protein)
chain: TSVAGCSGVTAWNSTAVYTGGNEVVRNGVKYQAKWWTQGQDPVTNSSADGVWANKGQC
With B3, the “glycan array binding signal (z-score)” value was -0.981 in the test with Glc(a1-2)Glc; -0.977 with Glc(a1-3)Glc(a1-3)Glc; -0.941 in test [8]; -0.411 with Glc(b1-2)Glc; 2.06 in [9]; 2.2 in test [10]. Also, the “glycan array binding signal (z-score)” value in test [11] is 2.44; in test [12], 1.17; in [13] it was -0.119.

B4: Unk16A (Cellvibrio mixtus), Q336L6 (protein)
chain: VAYNTTGASSSAASSSAPSSASSSSSSAAPVLLSQGRPVTASSNFQPAANAVDGNGGTRWESTHGVSPSWIMVDLGSSKNLSQVIIDWEAANAANYLVQASNNGMSWTTLKIITTGAFGDRTDTHSVAGNYRYVRIYATARSAGNQWGYSIWELKITGN
As to B4, the “glycan array binding signal (z-score)” value in the test with Glc(a1-2)Glc(a1-2)Glc was -0.668; in [14], -0.662; in [15] it was 2.23; in test [4] it was 3.49; in [16], 2.77; in [11], 4.32. Further, the “glycan array binding signal (z-score)” value is -0.192 in test [17]; -0.479 in test [18]; -0.167 in [19]; -0.398 in test [20]; -0.248 with Glc(b1-6)Glc(b1-6)Glc; 0.062 in test [21].

B5: Malectin (Homo sapiens), Q14165 (protein)
chain: MLGAWAVEGTAVALLRLLLLLLPPAIRGPGLGVAGVAGAAGAGLPESVIWAVNAGGEAHVDVHGIHFRKDPLEGRVGRASDYGMKLPILRSNPEDQILYQTERYNEETFGYEVPIKEEGDYVLVLKFAEVYFAQSQQKVFDVRLNGHVVVKDLDIFDRVGHSTAHDEIIPMSIRKGKLSVQGEVSTFTGKLYIEFVKGYYDNPKVCALYIMAGTVDDVPKLQPHPGLEKKEEEEEEEEYDEGSNLKKQTNKNRVQSGPRTPNPYASDNSSLMFPILVAFGVFIPTLFCLCRL
Take B5: the “glycan array binding signal (z-score)” value is 5.02 in test [22]; -0.172 in test [23]; -0.012 in test [24]; -0.337 in test [25]; -0.412 with Glc(b1-4)Glc(b1-4)Glc.

B6: laminarinase (Bacillus halodurans), Q9KBL8 (protein)
chain: EETIELEGEVIPARLLSTKVKALNYDDYHNVLIDRCVEGGESIRGLGDGSWIAFHDINLEQPTNLLTVRAANENKQAVLEIRADRVDGPLVSQSVIPPTGGLQAWTTVTAQVNGETSEIRDLYLVFKGEFQLSWFSFS
Take B6: the “glycan array binding signal (z-score)” value in [26] is -0.688; in [27], -0.654; in test [28] it was 0.121; in [4], 2.57; in test [29] it was 2.38; in [30], 2.46. Moreover, the “glycan array binding signal (z-score)” value in test [10] was 2.85; with Glc(b1-4)Glc(b1-4)Glc it was -0.573; in test [31] it was -0.428; in test [32], -0.324; in test [33], -0.466.

B7: DC-SIGNR (Homo sapiens), Q9H2X3 (protein)
chain: QVSKVPSSLSQEQSEQDAIYQNLTQLKAAVGELSEKSKLQEIYQELTQLKAAVGELPEKSKLQEIYQELTRLKAAVGELPEKSKLQEIYQELTRLKAAVGELPEKSKLQEIYQELTRLKAAVGELPEKSKLQEIYQELTELKAAVGELPEKSKLQEIYQELTQLKAAVGELPDQSKQQQIYQELTDLKTAFERLCRHCPKDWTFFQGNCYFMSNSQRNWHDSVTACQEVRAQLVVIKTAEEQNFLQLQTSRSNRFSWMGLSDLNQEGTWQWVDGSPLSPSFQRYWNSGEPNNSGNEDCAEFSGSGWNDNRCDVDNYWICKKPAACFRDE
As to B7, the “glycan array binding signal (z-score)” value is 1.64 in test [4] and -0.981 in [30].
